# Source: PubChem
# This is a sample that favours compounds with a hit; in the whole collection about 3.4% have one here.
# GPR151 activ = activates the human receptor GPR151 | Q8TDV0 | PathHunter beta-arrestin GPR151 cells, luminescence | activation, % at 11.2 µM | 650,000 compounds, 1% hits | AID 1508602; in the data active means activation above about 4.9%;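 further: 0% = median of compound wells and 100% = cells with positive control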
# TEAD-YAP block = TEAD-YAP interaction inhibition | HEK-TIYL cells, TEAD-Gal4/YAP UAS-luciferase luminescence | inhibition, % at 9.12 µM | 640,000 compounds, 1.4% hits; in the data active means inhibition above about 32%;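 further: 0% = median of test compound wells and 100% = reference inhibitor wells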
# FBW7 act = activators of human E3 ligase FBW7; AlphaScreen FBW7–phospho-cyclin E peptide binding, activator screen; Q969H0; 650,000 compounds, 0.13% hits; AID 1259310; normalized activity (activation), % at 26.1 µM; in the data active means normalized activity above about 1.9%;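 further: purified mutant Fbw7 with reduced substrate affinity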
# Target sequence (Q969H0 whole entry, looked up): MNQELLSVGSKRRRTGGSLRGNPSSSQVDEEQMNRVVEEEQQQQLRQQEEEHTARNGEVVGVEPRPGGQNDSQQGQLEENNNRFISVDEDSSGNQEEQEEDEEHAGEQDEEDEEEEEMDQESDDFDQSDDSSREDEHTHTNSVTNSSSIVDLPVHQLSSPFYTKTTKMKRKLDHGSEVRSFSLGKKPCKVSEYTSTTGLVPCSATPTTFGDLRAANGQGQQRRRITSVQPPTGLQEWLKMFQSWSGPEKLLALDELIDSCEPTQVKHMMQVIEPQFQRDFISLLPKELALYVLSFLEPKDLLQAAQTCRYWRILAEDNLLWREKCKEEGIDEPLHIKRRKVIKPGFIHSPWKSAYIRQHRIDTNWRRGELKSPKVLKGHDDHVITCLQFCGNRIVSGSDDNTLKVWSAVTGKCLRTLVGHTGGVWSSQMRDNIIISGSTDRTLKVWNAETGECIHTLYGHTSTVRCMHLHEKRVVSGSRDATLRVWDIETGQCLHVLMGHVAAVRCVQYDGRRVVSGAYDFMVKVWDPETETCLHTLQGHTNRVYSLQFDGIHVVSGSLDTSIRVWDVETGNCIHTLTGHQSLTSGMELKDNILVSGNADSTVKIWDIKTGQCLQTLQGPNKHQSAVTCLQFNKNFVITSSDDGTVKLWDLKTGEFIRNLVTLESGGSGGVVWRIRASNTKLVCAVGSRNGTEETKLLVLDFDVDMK
# MITF primary = blocks human microphthalmia-associated transcription factor | AID 1259374 | inhibition, % at 2.6 µM | AlphaScreen MITF homodimerization, bead proximity signal | 650,000 compounds, 0.91% hits | O75030; in the data active means inhibition above about 50%;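 further: 0% = vehicle wells with protein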
# * marks the source's active call; other numbers are inactive results; . = not tested or not shown; ! = not confirmed by another sample.
SMILES,GPR151 activ,TEAD-YAP block,FBW7 act,MITF primary
CS(=O)(=O)Nc1cccc(-c2ccnc(Nc3cccc(S(N)(=O)=O)c3)n2)c1,4,91*,0,7
O=C(NCc1ccncc1)c1ccc(OC2CCN(Cc3cc4ccccc4o3)CC2)cc1,3,45*,0,3
NC(=O)CCC(NC(=O)NC1CCCCC1)C(=O)O (stereo not given),-1,-10,2.1*,20
Nc1ccnc(NCc2ccccc2)c1,0,32*,0,-6
Oc1ccc(-c2cnn3c(N4CCC(O)CC4)ccnc23)cc1,-1,52*,0,6
CN(C(=O)c1cc(COc2cccc3cnccc23)on1)C1CCCCC1,-1,43*,0,-9
COc1ccccc1C1C2CN(Cc3ccccc3)CC=C2C(C#N)=C(N)C1(C#N)C#N (stereo not given),0,7,1.9*,4
COc1ccc(C(=O)NNc2cc(C)nc3c(C)cccc23)cc1,-1,10,0,13
CN(C)c1ccc(/C=N/NC(=O)Cn2cnc([N+](=O)[O-])n2)cc1,1,-3,0,6
c1ccc(-c2cc(NCCCN3CCOCC3)nc(-c3ccccn3)n2)nc1,-1,64*,-1,117*
Cc1ccccc1C(=O)Nc1cc(-c2nc3cc(C(C)C)ccc3o2)ccc1Cl,1,4,0,7
CCN1CCN(c2nc3ccc(OC(=O)COc4ccccc4)cc3s2)CC1,-2,-34,0,11
COc1ccc(C(=O)Nn2c(SCc3ccc(F)cc3)nc3ccccc3c2=O)cc1,3,52*,0,-8
O=c1[nH]c2ccc(Cl)cc2c(-c2ccccc2)c1CNS(=O)(=O)c1ccccc1,0,-7,0,0
O=[N+]([O-])c1cc(Br)c(Nc2ccccc2)c([N+](=O)[O-])c1,2,40*,0,13
COc1ccc(CCN2C(=O)CSC2c2ccc(C(C)C)cc2)cc1OC (stereo not given),2,40*,0,-3
Cc1ncn(-c2ccc(Nc3ncc4cccc(-c5nccs5)c4n3)cc2)n1,0,56*,0,29
CCCOc1ccc(CSc2nnc(C)n2N)cc1,1,-8,0,2
COc1ccc(-c2noc(NCc3ccccc3)n2)cc1OC,-1,-3,0,4
CCOC(=O)C1(Nc2ccccc2)Sc2cc(C)ccc2NC1=O (stereo not given),2,63*,0,20
CC/C=C\C/C=C\C/C=C\CCCCCCCC(=O)OCC,-2,.,.,-9
NS(=O)(=O)c1ccc(Nc2nccc(-c3cccc(OCCN4CCCCC4)c3)n2)cc1,0,68*,0,26
COc1ccc2c(c1)C(=O)NC2CC(=O)NC1(c2ccccc2OC)CCCC1 (stereo not given),1,49*,0,9
COc1ccc(C)cc1N(CC(=O)N1CCN(Cc2ccccc2)CC1)S(C)(=O)=O,0,1,0,9
CCN(CC)c1ccc(/C=N\Nc2cc(=O)n(C)c(=O)n2C)cc1,0,55*,0,4
SMILES,GPR151 activ,TEAD-YAP block,FBW7 act,MITF primary
Nc1ccc2oc(-c3cc(Cl)ccc3Br)nc2c1,1,48*,0,-4
O=C(NN=C(c1ccccc1)c1ccccc1)c1ccncc1,0,9,0,15
CC(=O)CSc1nnc(C)n1-c1ccc(N(C)C)cc1,-1,-5,0,8
O=C(c1cc(COc2ccc3ncccc3c2)on1)N1CCCC(OCc2ccccn2)C1 (stereo not given),2,39*,0,6
COC(=O)CSc1nnc(-c2ccc(C(C)(C)C)cc2)o1,-1,66*,0,1
Cc1c(C(=O)O)[nH]c2c1C(=O)CC(c1ccccc1Cl)C2 (stereo not given),-2,-2,0,-6
c1coc(-c2nnc(-c3cc4c(s3)CCCC4)o2)c1,-8,54*,0,-6
CN1CCN(CC(O)Cn2cc(/C=C/C(=O)c3cccs3)c3ccccc32)CC1 (stereo not given),-3,12,0,5
O=C(CN1CCN(Cc2ccccc2)CC1)Nc1ccc(SC(F)F)cc1,2,4,0,5
Oc1ccc(/C=C/c2cc(O)cc(O)c2)cc1,-6,89*!,0,-6
CCOC(=O)c1c(C)[nH]c(C2=NNC(=NC3CC3)SC2)c1C,0,78*,0,5
N=C(N)c1ccc(N)cc1,1,-12,0,-4
COCCCNc1nc2nonc2nc1N1CCN2CCCC2C1 (stereo not given),0,1,0,-8
CSc1ccc(NC(=O)Nc2cccn(Cc3ccc(C)cc3)c2=O)cc1,0,33*,0,-4
Cc1ccc(N=Cc2sc3ccccc3c2O)cc1,-10,80*,0,4
CCn1c(=O)c2c(nc3n(-c4ccc(OC)cc4)c(C)cn23)n(C)c1=O,0,0,0,-1
COC(=O)c1ccccc1NC(=O)Cn1c(-c2nonc2N)nc2ccccc21,0,54*,0,11
Cc1cc(C=C2C(=O)N(C)C(=O)N(C)C2=O)c(C)n1-c1ccc(Cl)c(C(=O)O)c1,0,-9,-1,4
Cc1cc(C(F)(F)F)nc(SCc2ccc(C(=O)NNC(=O)c3ccccc3C)o2)n1,-1,38*,0,0
CCOC(=O)c1c(C)oc2c(Cl)cc(NS(=O)(=O)c3ccc(OCC)cc3)cc12,1,56*,0,0
COC(=O)COc1ccc(C2NC(=S)NC(C)=C2C(=O)NCc2ccccc2)cc1 (stereo not given),-1,-3,0,1
O=C1c2ccccc2-c2onc3c(Br)cc(NCCO)c1c23,-2,27,0,22
CCOc1ccc2nc(N3CCC(C(=O)O)CC3)sc2c1,1,58*,0,-1
Cc1cc(=S)cc(C)n1C,-1,4,0,2
c1ccc(-c2nc(-c3ccncc3)cc(N3CCCCC3)n2)cc1,-1,8,0,3
SMILES,GPR151 activ,TEAD-YAP block,FBW7 act,MITF primary
O=C(CSc1ccccc1)Nc1cccc(F)c1,-1,-48,0,4
COc1ccc(NC2=C(n3nnc4ccccc43)C(=O)c3ccccc3C2=O)cc1,-1,59*,0,6
O=C(CCCc1ccccc1)Nc1cccc(N2CCC(NC3CCOCC3)CC2)c1,2,0,0,-11
Oc1ccc(-c2cnn3c(NCc4cccs4)ccnc23)cc1,-1,82*,0,-29
CCOc1ccc(-c2cnc3ccccc3n2)cc1,-5,75*,0,8
C=CCn1c(-c2ccc(OC)cc2)c(C)s/c1=N\NC(=O)Nc1ccccc1,0,-22,0,-4
CCCCNC(=S)NNC(=O)C12CC3CC(CC(C3)C1)C2,1,-8,0,-7
C[C@H]1C(=O)N(C)CCN1C(=O)c1cc(COc2cccc3cnccc23)on1,2,36*,0,-10
O=C1Nc2ccccc2/C1=N\N=C\c1ccc(O)c(O)c1O,0,0,0,58*
Cc1nc(SCC(=O)c2ccc[nH]2)nc(C)c1C,-2,-47,0,-12
O=C(CSc1nc2ccc(NC(=O)c3ccccc3Cl)cc2s1)NCCc1ccccc1,0,-11,0,-8
CC(=O)N1CC(C)Sc2cc(S(=O)(=O)NCCC3=CCCCC3)ccc21 (stereo not given),2,20,0,1
CCOc1cccc2c1OC1(CCCCC1)N1N=C(c3ccc(F)cc3)CC21 (stereo not given),-2,-38,0,6
O=C(CN1Cc2ccccc2C1)N1CCCC(c2ncncc2-c2ccncc2)C1 (stereo not given),0,4,3.3*,16
